Experimental findings from the supplement of paper PMC8975748 are described below.

Molecules are shown by their SMILES. Where a name gives a salt, the structure may show the parent alone.

In the assay the test system is Saccharomyces cerevisiae BY4741 SeMeCo community. In words: z-score of subpopulation abundance vs DMSO median, subpopulation auxotrophic for L; higher = larger share of this subpopulation than in DMSO controls. Particulars: 10 µM; 24 h; SM minimal medium; subpopulation (auxotrophy): L. The protocol: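 Fluorescent four-plasmid SeMeCo (self-establishing metabolically cooperating S. cerevisiae BY4741 community; plasmids pH-mRuby2, pL-mWasabi, pU-eCFP, pM-TagRFP657) was grown 24 h in minimal SM medium with each Selleck FDA-approved drug at 10 µM in 384-well plates. Cells were fixed and imaged by high-content confocal microscopy. For each auxotrophic subpopulation (and the prototroph), a z-score gives the deviation from the DMSO vehicle-control population median.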
For the compound `Clc1ccc(CSC(Cn2ccnc2)c2ccc(Cl)cc2Cl)cc1` (stereo not given) [Sulconazole Nitrate], the “z-score of subpopulation abundance” value is -0.34. Then `CC(C)(C)C1CCC(CC2=C(O)c3ccccc3C(=O)C2=O)CC1` (stereo not given) [Buparvaquone], with 0.5. Then `C#C[C@]1(O)CC[C@H]2[C@@H]3CCC4=Cc5oncc5C[C@]4(C)[C@H]3CC[C@@]21C` [Danazol], with -0.15; and `C[C@H]1c2cccc(O)c2C(O)=C2C(=O)[C@]3(O)C(O)=C(C(N)=O)C(=O)[C@@H](N(C)C)[C@@H]3[C@@H](O)[C@@H]21` [Doxycycline monohydrate], with 0.54. Consider `NC[C@@H]1O[C@H](O[C@H]2[C@@H](O)[C@H](O[C@@H]3[C@@H](O)[C@H](N)C[C@H](N)[C@H]3O[C@H]3O[C@H](CO)[C@@H](O)[C@H](O)[C@H]3N)O[C@@H]2CO)[C@H](N)[C@@H](O)[C@@H]1O` [Paromomycin Sulfate], for which the “z-score of subpopulation abundance” value amounted to 0.88. Turning to `CO[C@H]1C[C@@H]2CC[C@@H](C)[C@@](O)(O2)C(=O)C(=O)N2CCCC[C@H]2C(=O)O[C@H]([C@H](C)C[C@@H]2CC[C@@H](OP(C)(C)=O)[C@H](OC)C2)CC(=O)[C@H](C)/C=C(\C)[C@@H](O)[C@@H](OC)C(=O)[C@H](C)C[C@H](C)/C=C/C=C/C=C/1C` [Ridaforolimus (Deforolimus, MK-8669)], the “z-score of subpopulation abundance” value was -0.55. Take `Oc1c(I)cc(I)c2cccnc12` [Diiodohydroxyquinoline]: the “z-score of subpopulation abundance” value came out at 0.99. Turning to `CCN(CC)CCOC(=O)c1ccc(N)cc1Cl` [Chloroprocaine HCl], the “z-score of subpopulation abundance” value amounted to 0.95. For the compound `COc1cc(Cc2cnc(N)nc2N)cc(OC)c1OC` [Trimethoprim], the “z-score of subpopulation abundance” value is 0.44. As for `Cc1cc(NS(=O)(=O)c2ccc(N)cc2)no1` [Sulfamethoxazole sodium], the figure is -0.95; as for `C=CCCCCCCCCC(=O)[O-].C=CCCCCCCCCC(=O)[O-].[Zn+2]` [Zinc Undecylenate], -1.01; as for `O=c1cc(-c2ccc(O)c(O)c2)oc2cc(O)cc(O)c12` [Luteolin], 1.23. As for `CC1(C)S[C@@H]2[C@H](NC(=O)[C@H](NC(=O)N3CCNC3=O)c3ccccc3)C(=O)N2[C@H]1C(=O)O` [Azlocillin sodium salt], the figure is 1.83; as for `O=C(O)c1ccccc1C(=O)Nc1ccc(S(=O)(=O)Nc2nccs2)cc1` [Phthalylsulfathiazole], -0.97; as for `CN(C)CCOc1ccc(/C(=C(/CCCl)c2ccccc2)c2ccccc2)cc1` [Toremifene Citrate], 0.06. On to `O=C(CCCN1CCC(O)(c2ccc(Cl)cc2)CC1)c1ccc(F)cc1` [Haloperidol], for which the “z-score of subpopulation abundance” value is 0.68. Regarding `C#C[C@]1(O)CC[C@H]2[C@@H]3CCc4cc(OC)ccc4[C@H]3CC[C@@]21C` [Mestranol], the “z-score of subpopulation abundance” value was found to be 0.33. Turning to `COC(=O)C1=C(C)NC(C)=C(C(=O)OCCN(C)Cc2ccccc2)C1c1cccc([N+](=O)[O-])c1` (stereo not given) [Nicardipine HCl], the “z-score of subpopulation abundance” value came out at 0.97. Then `COc1ccc2c(c1)c(CC(=O)OCC(=O)O)c(C)n2C(=O)c1ccc(Cl)cc1` [Acemetacin], with -1.06; and `O=C(O)CCC(=O)OC[C@@H](NC(=O)C(Cl)Cl)[C@H](O)c1ccc([N+](=O)[O-])cc1` [Chloramphenicol sodium succinate], with 2.27; and `COc1cc(NC(C)CCCN)c2ncccc2c1` (stereo not given) [Primaquine Diphosphate], with -0.56. As for `CC(C)Cc1ccc(C(C)C(=O)O)cc1` (stereo not given) [Ibuprofen], the figure is -0.92; as for `NC(=O)c1ncn([C@@H]2O[C@H](CO)[C@@H](O)[C@H]2O)n1` [Ribavirin], -0.43. On to `CC(C(=O)O)c1ccc2c(c1)CC(=O)c1ccccc1S2` (stereo not given) [Zaltoprofen], for which the “z-score of subpopulation abundance” value is -0.47.

Take `Cn1cc(C(=O)[C@@H]2CCc3[nH]cnc3C2)c2ccccc21` [Ramosetron Hydrochloride]: the “z-score of subpopulation abundance” value was -0.44. As for `OC(c1cc(C(F)(F)F)nc2c(C(F)(F)F)cccc12)C1CCCCN1` (stereo not given) [Mefloquine HCl], the figure is 0.1. Turning to `CC1=C(C(=O)O)N2C(=O)[C@@H](NC(=O)[C@H](N)C3=CCC=CC3)[C@H]2SC1` [Cephradine monohydrate], the “z-score of subpopulation abundance” value is -0.33. As for `COC(=O)C1=C(C)NC(C)=C(C(=O)OC(C)(C)CN(C)CCC(c2ccccc2)c2ccccc2)C1c1cccc([N+](=O)[O-])c1` (stereo not given) [Lercanidipine hydrochloride], the figure is 1.4; as for `Cc1ccc(S(=O)(=O)NC(=O)NN2CC3CCCC3C2)cc1` (stereo not given) [Gliclazide], -0.2; as for `NC1CCN(c2nc3c(cc2F)c(=O)c(C(=O)O)cn3-c2ccc(F)cc2F)C1` (stereo not given) [Tosufloxacin p-Toluenesulfonate Hydrate], -0.11. Consider `O=c1[nH]c(=O)n([C@H]2C[C@H](O)[C@@H](CO)O2)cc1/C=C/Br` [Brivudine], for which the “z-score of subpopulation abundance” value was -2.11. For the compound `C#C[C@]1(O)CC[C@H]2[C@@H]3CCC4=CCCC[C@@H]4[C@H]3C(=C)C[C@@]21CC` [Desogestrel], the “z-score of subpopulation abundance” value is -0.12. As for `Cc1ncc([N+](=O)[O-])n1CC(C)O` (stereo not given) [Secnidazole], the figure is -0.91. As for `CNCCC(Oc1ccc(C(F)(F)F)cc1)c1ccccc1` (stereo not given) [Fluoxetine HCl], the figure is -0.14; as for `CC(=O)OC1CC2(C)C(CC(O)C3C4(C)CCC(O)C(C)C4CCC32C)C1=C(CCC=C(C)C)C(=O)O` (stereo not given) [Fusidine], 2.4; as for `COC(=O)C1=C(C)NC(C)=C(C(=O)OC2CCCN(Cc3ccccc3)C2)C1c1cccc([N+](=O)[O-])c1` (stereo not given) [Benidipine HCl], 1.12. Regarding `CN(C)CCCN1c2ccccc2Sc2ccccc21` [Promazine hydrochloride], the “z-score of subpopulation abundance” value is -0.38. In the case of `CCCCCCCCCC(=O)NC1C(Oc2c3cc4cc2Oc2ccc(cc2Cl)C(OC2OC(CO)C(O)C(O)C2NC(C)=O)C2NC(=O)C(NC(=O)C4NC(=O)C4NC(=O)C(Cc5ccc(c(Cl)c5)O3)NC(=O)C(N)c3ccc(O)c(c3)Oc3cc(O)cc4c3)c3ccc(O)c(c3)-c3c(OC4OC(CO)C(O)C(O)C4O)cc(O)cc3C(C(=O)O)NC2=O)OC(CO)C(O)C1O` (stereo not given) [Teicoplanin], the “z-score of subpopulation abundance” value was -0.21. In the case of `CCC(C)(C)C(=O)O[C@H]1C[C@@H](C)C=C2C=C[C@H](C)[C@H](CC[C@@H]3C[C@@H](O)CC(=O)O3)[C@H]21` [Simvastatin], the “z-score of subpopulation abundance” value was -0.13. As for `CCCN(CCc1cccs1)[C@H]1CCc2c(O)cccc2C1` [Rotigotine], the “z-score of subpopulation abundance” value turned out to be 0.33.
